# Compounds with a hit are over-represented: about 2% of the library has one in this group of screens.
# PREPL inh – PREPL enzyme inhibitors, primary screen, biochemical, fluorescence polarization; Prolyl endopeptidase-like (Homo sapiens), Q4J6C6; AID 2751, 2010; recombinant PREPL, fluorescence polarization activity-based probe; inhibition, % at 5.96 µM; 0.68% of 320,000 active; in the data active means inhibition above about 43%;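 further: 0% = enzyme with DMSO and 100% = wells lacking enzyme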
# Target sequence (Q4J6C6 whole entry, looked up): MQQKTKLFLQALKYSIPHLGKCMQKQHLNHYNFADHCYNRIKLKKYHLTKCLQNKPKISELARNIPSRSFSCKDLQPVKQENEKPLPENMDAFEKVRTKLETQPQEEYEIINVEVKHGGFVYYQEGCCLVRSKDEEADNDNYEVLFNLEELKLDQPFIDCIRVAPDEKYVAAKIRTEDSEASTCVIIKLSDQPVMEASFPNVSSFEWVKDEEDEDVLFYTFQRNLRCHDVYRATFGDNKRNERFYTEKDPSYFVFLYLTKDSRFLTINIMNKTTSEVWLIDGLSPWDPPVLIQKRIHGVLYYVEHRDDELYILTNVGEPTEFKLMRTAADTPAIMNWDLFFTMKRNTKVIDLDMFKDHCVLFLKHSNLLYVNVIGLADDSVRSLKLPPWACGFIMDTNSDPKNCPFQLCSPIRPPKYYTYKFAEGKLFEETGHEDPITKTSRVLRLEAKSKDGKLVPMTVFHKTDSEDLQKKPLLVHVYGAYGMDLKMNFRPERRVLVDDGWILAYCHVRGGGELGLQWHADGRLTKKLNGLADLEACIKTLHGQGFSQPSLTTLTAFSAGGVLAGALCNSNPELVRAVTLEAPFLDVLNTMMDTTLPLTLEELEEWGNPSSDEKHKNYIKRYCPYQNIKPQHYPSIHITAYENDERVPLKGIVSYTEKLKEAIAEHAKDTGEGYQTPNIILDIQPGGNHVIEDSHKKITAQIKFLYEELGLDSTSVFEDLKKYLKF
# PME-1 primary – PME-1 inhibitors via competitive probe labeling, primary screen, biochemical, fluorescence polarization, FP-Rh probe, HTS; 0.53% of 320,000 active; recombinant PME-1; Protein phosphatase methylesterase 1 (Homo sapiens), Q9Y570; inhibition, % at 5.9 µM;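 active means inhibition above the campaign mean of all compounds plus 3 SD, cut at about 26% in these data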;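 further: competitive labeling of PME-1 active site by serine hydrolase directed probe; 0% = PME-1 with DMSO and 100% = wells lacking PME-1 enzyme; inhibitors block probe labeling so polarization falls and inhibition rises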
# GSTO1 counter – inhibitors of recombinant GSTO1, primary screen, counter-screen for RBBP9 inhibitor project, biochemical, fluorescence polarization; Glutathione S-transferase omega-1 (Homo sapiens), P78417; activity-based probe fluorescence polarization; inhibition, % at 5.96 µM; 1.1% of 300,000 active; AID 1974, 2009;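 active means inhibition above the campaign mean inhibition plus 3 SD, cut at about 35% in these data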;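 further: 0% = GSTO1-1 with DMSO and 100% = wells lacking GSTO1-1 enzyme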
# Fam108B counter – mouse Fam108B serine hydrolase inhibitors, primary screen, counter-screen for RBBP9 inhibitor project, biochemical, fluorescence polarization | recombinant Fam108B, FP-Rh probe fluorescence polarization | inhibition, % at 9.51 µM | 0.33% of 300,000 active | AID 1947, 2009;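 active means inhibition above the screen mean inhibition plus 3 SD, computed separately per campaign, cut at about 18% in these data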;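 further: inhibitors lower polarization as less probe binds the enzyme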
# LYPLA1 inh – LYPLA1 inhibitors, primary screen, counter-screen for PME1 inhibitor project, biochemical, fluorescence polarization, FP-Rh probe ABPP. recombinant LYPLA1. Acyl-protein thioesterase 1 (Homo sapiens), O75608. inhibition, % at 5.9 µM. 0.16% of 320,000 active. AID 2174, 2009;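 active means inhibition above the mean of all tested compounds plus 3 SD, set per campaign, cut at about 14% in these data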;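 further: inhibitors block serine hydrolase probe labeling of LYPLA1 so polarization falls; 0% = enzyme with DMSO and 100% = wells lacking LYPLA1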
# LYPLA2 inh – LYPLA2 inhibitors, primary screen, counter-screen for PME1 inhibitor project, biochemical, fluorescence polarization, FP-Rh probe ABPP; AID 2177, 2009; 0.38% of 320,000 active; inhibition, % at 5.9 µM; Acyl-protein thioesterase 2 (Homo sapiens), O95372; recombinant LYPLA2;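 active means inhibition above the screen-wide mean plus 3 SD, limit set per campaign, cut at about 26% in these data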;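 further: 0% = LYPLA2 with DMSO and 100% = wells lacking LYPLA2 enzyme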
# Fam108b inh conf – mouse Fam108b serine hydrolase inhibitors, confirmation, counter-screen for RBBP9 inhibitor project, biochemical, fluorescence polarization, triplicate. shares compounds with Fam108B counter. recombinant Fam108b, FP-Rh probe fluorescence polarization. inhibition, % at 9.51 µM. 44% of 930 active;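 active means inhibition above a limit from the primary screen, the mean over all compounds plus 3 SD, cut at about 19% in these data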;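 further: 0% = median of active Fam108b wells and 100% = catalytically dead S170A mutant; inhibitors free the probe so polarization falls as inhibition rises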
# Fam108b inh – inhibition of mouse Fam108b by HTS hits, late-stage follow-up, biochemical, gel-based ABPP, soluble recombinant form; 44% of 260 active; AID 588649, 2011; shares compounds with Fam108B counter; fluorophosphonate probe; inhibition, % at 20 µM; in the data active means inhibition above about 40%
# Numbers without * were called inactive; . = not tested or not shown.
SMILES,PREPL inh,PME-1 primary,GSTO1 counter,Fam108B counter,LYPLA1 inh,LYPLA2 inh,Fam108b inh conf,others
O=[N+]([O-])c1ccc(/C=N/Nc2ccnc3cc(Cl)ccc23)o1,33.5,17.5,-5.7,19.3*,-5.6,-4.0,10.2,
Cc1ccccc1-c1nc2sc3c(c2c(=O)o1)CCC3,15.4,-5.0,1.8,20.8*,1.1,-1.0,11.4,
O=C(CCCSc1ccccc1)Nc1nc(-c2ccco2)c(-c2ccco2)s1,27.4,33.0*,-8.8,47.2*,-9.8,6.8,32.2*,Fam108b inh=75.0*
Cc1ccc(C(C)C)c(OCc2ccc(C(=O)N/N=C/c3ccc(O)c(O)c3)cc2)c1,24.9,37.5*,-25.4,34.7*,-12.1,3.4,-25.4,
O=C1C(Nc2ccccc2)=CC(=NS(=O)(=O)c2cccs2)c2ccccc21,.,.,.,.,.,.,.,Fam108b inh=0.0
CC1=NN(c2ccccc2)C(=O)/C1=C/c1c(O)n(-c2ccc(F)cc2)[nH]c1=O,18.6,50.9*,11.8,46.5*,0.0,4.8,50.8*,Fam108b inh=5.0
Cc1nn(-c2ccccc2)c(N2CCCC2)c1/C=N/NC(=O)c1cc2ccccc2cc1O,9.1,38.0*,-2.8,27.2*,-9.6,0.7,9.0,
COc1ccc(/C=C(\C#N)C(=O)Nc2cccc3ncccc23)cc1OC,2.8,-3.5,12.3,4.2,-6.0,-10.7,.,
Nc1c(S(=O)(=O)c2cccc(Cl)c2)c2nc3ccccc3nc2n1/N=C/c1ccc(O)c(O)c1,64.6*,51.3*,-81.1,76.7*,-23.8,-6.4,140.5*,
CCCOc1ccc(C2C3=C(Nc4nc(N)[nH]c(=O)c42)c2ccccc2C3=O)cc1 (centres undefined),15.0,12.5,1.9,22.7*,-13.6,-5.9,19.2*,
O=C(/C=C/c1ccc([N+](=O)[O-])s1)N1CCCC1,-2.7,1.1,22.3,1.4,0.1,8.1,.,
O=C(NCCCN1CCCC1=O)Nc1ccccc1F,-0.1,0.5,1.0,-1.3,0.0,6.4,.,
Cc1cccc(/C=C/C(=O)c2cc(Br)ccc(=O)c2O)c1,6.6,4.4,35.0*,5.5,-1.9,2.4,.,
COc1cc(OC)cc(C(=O)Oc2ccc(/C=N/Nc3nc4ccccc4s3)cc2OC)c1,6.5,30.9*,0.0,25.8*,-4.0,-1.1,11.6,
COc1cc(/C=C2/C(=O)NN(c3cccc(C)c3)C2=O)cc([N+](=O)[O-])c1O,2.7,5.7,8.5,82.5*,3.6,4.4,5.7,
Cc1cc(NS(=O)(=O)c2ccc(Nc3nc(-c4ccc(O)cc4)cs3)cc2)no1,13.8,2.9,14.1,25.8*,6.7,5.1,-70.3,
O=C(Nc1ccccc1)Nc1cccc2ccccc12,22.8,2.3,-4.5,0.9,-1.8,1.9,.,
COC(=O)/C(=C(O)\C=C\c1ccccc1[N+](=O)[O-])c1nc2ccccc2[nH]1,23.0,29.3*,3.8,5.2,-8.5,-9.9,.,
O=C(O)CC(C(=O)O)N1C(=O)/C(=C/c2ccc(-c3nc4ccccc4s3)o2)SC1=S (centres undefined),16.5,-17.3,26.2,32.4*,3.4,14.7,-10.6,
Cc1c(C(=O)N2CCN(c3ccccc3)CC2)sc2ncnc(N3CCC(C)CC3)c12,-100.9,8.6,-0.4,1.2,0.9,10.4,.,
CCOC(=O)Cc1csc(NC(=O)c2sc3nc4c(C)cc(C)cc4cc3c2N)n1,20.9,85.9*,4.7,23.2*,-9.2,-2.6,3.9,
Brc1csc(C=NNc2nc3ccccc3s2)c1,.,.,.,.,.,.,.,Fam108b inh=70.0*
CCN1CCN(c2nc3c(c(=O)n(C)c(=O)n3C)n2Cc2cccc3ccccc23)CC1,46.1*,0.1,7.9,-1.3,2.7,3.4,.,
CCN(CC)S(=O)(=O)c1ccc(N2CCCC2)c(C(=O)OCC(=O)Nc2cc(C)on2)c1,9.1,0.1,-1.6,-0.4,-0.4,0.6,.,
CCOc1ccc(S(=O)(=O)Nc2cccc(C(=O)NCCCn3ccnc3)c2)cc1,12.8,6.7,.,.,-1.5,-8.0,.,
SMILES,PREPL inh,PME-1 primary,GSTO1 counter,Fam108B counter,LYPLA1 inh,LYPLA2 inh,Fam108b inh conf,others
CCN(C(=O)COC(=O)c1cccc(-n2cnnn2)c1)C1CCCCC1,-4.3,-4.1,2.6,1.4,-2.5,3.2,.,
Clc1ccc2c(N/N=C/c3cccc(Br)c3)ccnc2c1,21.4,6.9,-0.5,2.8,1.8,8.3,.,
O=C(NC(=S)N1CCN(c2nc(-c3ccccc3)cs2)CC1)c1cncc(Br)c1,5.9,-0.7,10.7,-2.4,-5.7,-4.0,.,
CCOC(=O)/C(C#N)=C\c1cc(C)n(-c2ccccc2)c1C,-4.5,-1.6,-5.9,-7.0,-1.0,-0.5,.,
CN(C)CCNC(=O)c1nn(C)c2c1CCc1ccccc1-2,-16.9,1.5,4.3,-2.4,-1.4,-1.1,.,
Cc1ccc(C)c(C(=O)OCC(=O)Nc2cccc(S(=O)(=O)N3CCCCC3)c2)c1,8.6,-72.9,.,.,-40.2,-66.6,.,
CCOc1ccc(C2C3=C(Nc4nc(N)[nH]c(=O)c42)c2ccccc2C3=O)cc1 (centres undefined),15.9,4.1,6.3,6.5,-2.3,-5.0,.,
CSc1ccc(C2Nc3cccc4cccc(c34)N2)cc1,10.0,47.6*,12.4,18.8*,-17.3,-20.5,6.1,
O=C1c2cccc3cccc(c23)C(=O)N1CCN1CCN(CC(O)COc2ccc3ccccc3c2)CC1 (centres undefined),2.5,-4.5,-7.1,-8.5,-4.2,19.2,.,
c1cc2c3c(cccc3c1)NC(c1ccc3c(c1)OCO3)N2,9.9,22.8,35.5*,24.0*,-8.4,-3.5,4.4,
Nc1nc2ccccc2n1N=Cc1ccc(Br)cc1,.,.,.,.,.,.,.,Fam108b inh=0.0
COc1ccc(C2(C)CC(C)(C)Nc3ccccc32)cc1 (centres undefined),-4.8,-2.1,3.4,-1.6,-2.2,2.2,.,
O=[N+]([O-])c1cccc(-c2csc(N/N=C/c3cccc(O)c3)n2)c1,24.3,11.4,-9.6,32.2*,-14.1,-10.0,30.7*,
O=C(Nc1ccc(Nc2ccccc2)cc1)Nc1ccccc1Cl,23.3,31.4*,-5.3,22.2*,-17.5,-1.4,-1.9,
Cc1nc2ccccn2c1-c1csc(NCc2ccco2)n1,15.3,14.9,-2.2,4.4,0.7,4.6,.,
O=C1CC(=O)N(CCc2ccccc2)C(=O)N1CCc1ccccc1,7.9,-7.5,9.9,0.3,-1.6,2.7,.,
